Measured values taken from PubChem BioAssay AID463173 (ICCB-Longwood Screening Facility, Harvard Medical School, 2010).
Hit rate of the full screen: of about 52,000 compounds, about 1,700 (3.3%) were called active. The list comes from a sample in which actives are over-represented; it also holds similar structures and randomly drawn compounds. Values without a mark were called inactive. Cut-off read from the data, not from the text of the source: active = survival mostly below about 52% (no sharp cut-off); inactive = mostly above about 56%.

system: Wild type; assay: growth inhibition of S. aureus wild type versus tarO mutant, primary screen, teichoic acid synthesis inhibitors, RN4220, OD600 (AID 463173); details: S. aureus RN4220 wild type/DeltatarO growth, OD600, 18 h, stronger effect = lower value, screened at 18.75 µg/mL (by protocol)

First: CCCc1noc(-c2ccc(NCc3ccccc3OC)c([N+](=O)[O-])c2)n1
Second: CCc1ccccc1NC(=O)Cn1nnc(C(=O)Nc2ccc(OC)c(OC)c2)c1N
The survival of the first is higher: 79% for the first, 76% for the second.

First: CN(C)c1ccc(/C=C(\C#N)c2nc(-c3ccc(Cl)c(Cl)c3)cs2)cc1
Second: N#C/C(=C/c1ccc(Cl)cc1)c1nc(-c2ccc(Br)cc2)cs1
The survival of the first is higher: 89% for the first, 83% for the second.

First: CCOc1ccc(-c2csc(/C(C#N)=C/c3ccc(Br)cc3)n2)cc1
Second: COc1ccc(/C=C(/C#N)c2nc(-c3ccc(-c4ccccc4)cc3)cs2)cc1
The survival of the first is higher: 71% for the first, 66% for the second.

Compared with `Cc1ccc(/C=C(\C#N)c2nc(-c3ccc(-c4ccccc4)cc3)cs2)cc1`, `N#C/C(=C\c1ccc(F)cc1)c1nc(-c2ccc(-c3ccccc3)cc2)cs1` is lower in survival: 83% for the first, 74% for the second.

Compared with `Cc1nn2c3c(cnc2c1-c1ccc(Cl)cc1)C(=O)CC(c1ccc(C(C)C)cc1)C3` (stereo not given), `COC(=O)c1ccc(C2c3c(-c4ccc(Br)cc4)n[nH]c3C(=O)N2c2ccc(Cl)cc2)cc1` (stereo not given) is lower in survival: 78% for the first, 75% for the second.

Compared with `Cc1ccc(-n2nnc3c(sc4nc(C)c(C)cc43)c2=O)cc1Cl`, `Cc1cc(C)n(-c2nc3ccccc3nc2Nc2cc(Cl)ccc2C)n1` is higher in survival: 84% for the first, 131% for the second.

First: CCCN1C(C(=O)c2ccccc2)=C(OC(=O)COc2ccccc2)c2ccccc2S1(=O)=O
Second: CCCCC(=O)OC1=C(C(=O)c2ccccc2)N(CCC)S(=O)(=O)c2ccccc21
The survival of the first is higher: 72% for the first, 43% for the second.

Going from `CCCN1C(C(=O)c2ccccc2)=C(OC(=O)C(C)(C)C)c2ccccc2S1(=O)=O` to `CCCCC(=O)OC1=C(C(=O)c2ccccc2)N(CC)S(=O)(=O)c2ccccc21`, the survival falls from 86% to 71%.

Compared with `CCCCCN1C(C(=O)c2ccccc2)=C(NC(C)=O)c2ccccc2S1(=O)=O`, `CCCCC(=O)OC1=C(C(=O)c2ccccc2)N(C)S(=O)(=O)c2ccccc21` is higher in survival: 60% for the first, 108% for the second.

First: COc1cc(C(=O)OCn2c(=O)oc3ccccc32)cc(OC)c1OC
Second: COc1ccc(CN(C(=O)c2cc(=O)c3ccccc3o2)C2CCS(=O)(=O)C2)cc1OC (stereo not given)
The survival of the first is lower: 101% for the first, 118% for the second.

First: NC(=O)c1cc2n(n1)C(C(F)(F)F)CC(c1ccc(Cl)cc1)N2 (stereo not given)
Second: Clc1ccc(CNc2ccccn2)cc1
The survival of the first is higher: 116% for the first, 98% for the second.

Compared with `COc1ccc(Cl)cc1NC(=O)C1CCN(c2nnc(C)c3c(C)n(-c4ccccc4)nc23)CC1`, `CCOc1ccccc1CNC(=O)C(CC)n1nc(C)c2c(C)n(-c3ccccc3)nc2c1=O` (stereo not given) is higher in survival: 66% for the first, 88% for the second.

Compared with `Cc1c(Cl)cccc1-n1ncc(C(=O)N2CCN(C)CC2)c1C1CCN(C(=O)OC(C)(C)C)CC1`, `O=C(CSc1n[nH]c(-c2ccccc2Cl)n1)N1CCN(c2ccccc2F)CC1` is higher in survival: 87% for the first, 123% for the second.

First: COc1ccccc1C(=O)Nc1ccc2oc(-c3cccc(Cl)c3Cl)nc2c1
Second: CC(C)COc1ccc(C(=O)Nc2cc3nn(-c4ccccc4)nc3cc2Cl)cc1
The survival of the first is higher: 100% for the first, 57% for the second.

First: COc1ccc(S(=O)(=O)Nc2cccc(-c3ccc(N4CCCCCC4)nn3)c2)cc1F
Second: COc1cccc(CNC(=O)CN2C(=O)COc3ccc(S(=O)(=O)N4CCCCC4)cc32)c1
The survival of the first is lower: 71% for the first, 100% for the second.

Compared with `CCN1CCN(CCCNC(=O)Cn2c(-c3cccs3)cc3cc(F)ccc32)CC1`, `CCOc1ccc(CC(=O)NCCc2csc3nc(-c4ccccc4F)nn23)cc1` is lower in survival: 126% for the first, 119% for the second.

Going from `Cc1nc(-c2ccccc2)sc1-c1ccc(SCC(=O)Nc2ccc(F)cc2F)nn1` to `O=C(NCCc1csc2nc(-c3ccccc3F)nn12)C(=O)Nc1cc(F)ccc1F`, the survival rises from 30% to 63%.

Compared with `Cc1cccc(C(=O)Nc2sc3c(c2C(=O)O)CCCC3)c1`, `Cc1cccc(NC(=O)c2c(NC(=O)c3ccco3)sc3c2CCC(C)C3)c1` (stereo not given) is higher in survival: 40% for the first, 73% for the second.

Going from `CC1CCc2c(sc(NC(=O)c3ccccc3)c2C(=O)Nc2ccccc2)C1` (stereo not given) to `Cc1cccc(NC(=O)c2c(NC(=O)c3cccs3)sc3c2CCC(C)C3)c1` (stereo not given), the survival rises from 64% to 75%.

First: O=C(NC1CCCCC1)c1cccnc1Nc1ccccc1F
Second: CCOC(=O)c1sc2cccc(F)c2c1S(=O)(=O)Nc1ccccc1F
The survival of the first is lower: 113% for the first, 124% for the second.

Compared with `CC1CCCN(C(=O)Cn2ncc3c([nH]c4ccccc43)c2=O)C1` (stereo not given), `COc1ccccc1CNC(=O)CCC(=O)N1CC2CCCN2c2ccccc21` (stereo not given) is lower in survival: 81% for the first, 80% for the second.

Going from `COc1cc(NC(=O)CC(C)S(=O)(=O)c2ccc3c(c2)CCN3C(C)=O)cc(OC)c1OC` (stereo not given) to `CC(=O)N1CCc2cc(CNC(=O)Nc3ccc(Br)c(C)c3)ccc21`, the survival rises from 76% to 85%.

Going from `CCOC(=O)c1c(S(=O)(=O)NCC(=O)Nc2cccc(SC)c2)c(C)n(C)c1C` to `COc1ccc(OC)c(CNS(=O)(=O)c2c(C(=O)N3CCCCCC3)c(C)n(C)c2C)c1`, the survival rises from 70% to 135%.

Going from `COC(=O)c1ccc(NC(=O)C(=O)NCCc2csc3nc(-c4ccccc4F)nn23)cc1` to `CC(=O)Nc1cccc(NC(=O)C(=O)NCCc2csc3nc(-c4ccccc4F)nn23)c1`, the survival falls from 60% to 57%.

Compared with `Cc1ccc(NC(=O)C(=O)NCCc2csc3nc(-c4ccccc4C)nn23)cc1Cl`, `Cc1ccc(C)c(NC(=O)C(=O)NCCc2csc3nc(-c4ccccc4C)nn23)c1` is higher in survival: 82% for the first, 129% for the second.

First: O=C(CSc1nnnn1Cc1ccccc1)Nc1ccccc1
Second: O=C(CCCn1c(=O)c2cccn2c2ccccc21)NCc1ccccc1Br
The survival of the first is higher: 114% for the first, 55% for the second.

Compared with `CC(C)(C)C(=O)Nc1cccc(-c2cn3cccnc3n2)c1`, `CC(=O)c1ccc(Nc2nc3ccccc3nc2-n2nc(C)cc2C)cc1` is lower in survival: 70% for the first, 54% for the second.

First: CCc1ccc2nc(N3CCCC3)c(C#N)cc2c1
Second: CN1CCc2nc3sc(C(=O)c4ccc5c(c4)OCO5)c(N)c3cc2C1
The survival of the first is lower: 108% for the first, 116% for the second.

First: Cc1ccc(-c2n[nH]c3c2C(c2cccc(O)c2)N(c2ccc(C(=O)O)cc2)C3=O)cc1 (stereo not given)
Second: CCOC(=O)c1ccc(N2C(=O)c3[nH]nc(-c4ccc(OC)cc4)c3C2c2ccc(C)cc2)cc1 (stereo not given)
The survival of the first is higher: 98% for the first, 89% for the second.

Going from `COc1ccccc1C1c2c(-c3ccc(Cl)cc3)n[nH]c2C(=O)N1c1ccc(C)cc1` (stereo not given) to `COc1ccc(C2c3c(-c4ccc(F)cc4)n[nH]c3C(=O)N2c2ccccc2)cc1OC` (stereo not given), the survival rises from 85% to 134%.

Going from `CCOc1cc(C2c3c(-c4ccc(Br)cc4)n[nH]c3C(=O)N2c2ccc(Cl)cc2)ccc1O` (stereo not given) to `Cc1ccc(-n2c(-c3ccc(Br)cc3)nc3c(cnn3-c3ccccc3)c2=O)cc1`, the survival rises from 42% to 66%.

First: CCOC(=O)c1ccc(NC(=O)CCCn2c(=O)c3cccn3c3ccccc32)cc1
Second: CCCOC(=O)c1ccc(Nc2nc3ccccc3nc2-n2nc(C)cc2C)cc1
The survival of the first is higher: 78% for the first, 32% for the second.

Going from `CCc1ccc(C(=O)c2cn(CC(=O)Nc3ccc(OC)c(Cl)c3)c3nc(C)ccc3c2=O)cc1` to `Cc1cc(C)n(-c2nc3ccccc3nc2Nc2ccc(Cl)c(C(=O)OC(C)C)c2)n1`, the survival falls from 119% to 84%.

First: COC(=O)c1sc2cccc(F)c2c1S(=O)(=O)Nc1ccc(N(C)C)cc1
Second: COC(=O)c1sc2cccc(F)c2c1S(=O)(=O)Nc1ccc(C)cc1Cl
The survival of the first is lower: 53% for the first, 63% for the second.

Going from `COC(=O)c1sc2cccc(F)c2c1S(=O)(=O)Nc1cc(C)c(Cl)cc1OC` to `Cc1ccc2nc(Nc3cccc(Cl)c3C)c(-n3nc(C)cc3C)nc2c1`, the survival rises from 85% to 131%.

First: CC(C)c1ccc(NC(=O)C2CCCN(S(=O)(=O)c3cccc4nsnc34)C2)cc1 (stereo not given)
Second: Cc1cc(C)n(-c2nnc(Nc3ccc(C(C)C)cc3)c3ccccc23)n1
The survival of the first is lower: 70% for the first, 74% for the second.

Compared with `Cc1cc(C)cc(Nc2nc3cc(Cl)c(Cl)cc3nc2-n2nc(C)cc2C)c1`, `Cc1cc(C)cc(Nc2nnc(-n3nc(C)cc3C)c3ccccc23)c1` is higher in survival: 81% for the first, 86% for the second.

With `N#C/C(=C/c1ccc(O)cc1)c1nc(-c2ccc(-c3ccccc3)cc2)cs1` the survival was 0% (active).
With `CCc1ccc(/C=C(/C#N)c2nc(-c3ccc(C)cc3)cs2)cc1` the survival was -2% (active).
`CC(C)c1ccc(/C=C(\C#N)c2nc(-c3ccc(O)cc3)cs2)cc1` was tested, and the survival was 0% (active).
For `CCCCN1C(C(=O)c2ccccc2)=C(OC(=O)CC)c2ccccc2S1(=O)=O`, the survival was 0% (active).
With `CCCCCN1C(C(=O)c2ccccc2)=C(OC(=O)CC)c2ccccc2S1(=O)=O` the survival was -4% (active).
In the case of `CCCCN1C(C(=O)c2ccccc2)=C(OC(C)=O)c2ccccc2S1(=O)=O`, the survival is reported as -2% (active).
In the case of `Cc1cccc(C(=O)Nc2sc3c(c2C(=O)N2CCCCC2)CCC(C)C3)c1` (stereo not given), the survival is reported as -1% (active).
For `CCN(CC)C(=O)c1c(NC(=O)c2cccc(C)c2)sc2c1CCC(C)C2` (stereo not given), the survival was 2% (active).
`CC(=O)N1CCc2cc(S(=O)(=O)C(C)CC(=O)Nc3ccc(Br)c(C)c3)ccc21` (stereo not given) was tested, and the survival was -6% (active).
In the case of `Cc1c(Cl)cccc1NC(=O)C(=O)NCCc1csc2nc(-c3ccccc3F)nn12`, the survival is reported as 1% (active).
In the case of `CCOc1ccc(NC(=O)C(=O)NCCc2csc3nc(-c4ccccc4F)nn23)cc1`, the survival is reported as -3% (active).
In the case of `Cc1ccccc1-c1nc2scc(CCNC(=O)C(=O)Nc3ccc(F)cc3F)n2n1`, the survival is reported as -4% (active).
`COc1ccc(-c2n[nH]c3c2C(c2ccc(O)cc2)N(c2ccc(Br)cc2)C3=O)cc1` (stereo not given) was tested, and the survival was 11% (active).
For `O=C1c2[nH]nc(-c3ccc(F)cc3)c2C(c2ccccc2F)N1c1ccccc1` (stereo not given), the survival was 4% (active).
`O=C1c2[nH]nc(-c3ccc(Br)cc3)c2C(c2cccc(O)c2)N1c1ccc(Cl)cc1` (stereo not given) was tested, and the survival was 1% (active).
`COC(=O)c1sc2cccc(F)c2c1S(=O)(=O)Nc1cc(OC)cc(OC)c1` was tested, and the survival was 0% (active).
`CCOc1ccccc1NS(=O)(=O)c1c(C(=O)OC)sc2cccc(F)c12` was tested, and the survival was -3% (active).
`Cc1cc(C)n(-c2nc3ccccc3nc2Nc2cccc(C)c2C)n1` was tested, and the survival was 7% (active).
`Cc1cc(C)cc(Nc2nc3ccccc3nc2-n2nc(C)cc2C)c1` was tested, and the survival was 8% (active).
`Cc1cc(C)n(-c2nc3ccccc3nc2Nc2ccc(N(C)C)cc2)n1` was tested, and the survival was 2% (active).
In the case of `Cc1cc(C)n(-c2nc3ccccc3nc2Nc2ccc(C(C)C)cc2)n1`, the survival is reported as 5% (active).
